Measured values as given in publication PMC7862700, “An all-to-all approach to the identification of sequence-specific readers for epigenetic DNA modifications on cytosine”.

What was measured:
Assay in all cases: DAPPL (digital affinity profiling via proximity ligation, sequencing); 10 mM Tris-HCl pH 7.5, 50 mM NaCl, 1 mM DTT, 4% glycerol, room temperature, 30 min; GST-TFs on glutathione beads, 16-mer random dsDNA library, 0.1% formaldehyde crosslink after washing; high values mean tight binding
FEV = biological target: T1, FEV (Homo sapiens, UniProt Q99581 1-238); conditions: protein: recombinant; tags: N-terminal GST; dsDNA, one strand shown
T1 sequence: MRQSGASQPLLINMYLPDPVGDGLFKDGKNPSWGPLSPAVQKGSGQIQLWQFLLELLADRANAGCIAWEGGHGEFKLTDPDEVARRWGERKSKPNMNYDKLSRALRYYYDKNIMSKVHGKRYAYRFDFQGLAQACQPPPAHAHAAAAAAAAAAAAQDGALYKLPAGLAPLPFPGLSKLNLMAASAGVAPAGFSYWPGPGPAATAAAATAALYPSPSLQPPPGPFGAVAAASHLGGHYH
Summary of the method: (§1)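 Sequencing on an Illumina NextSeq500 followed washing, crosslinking with 0.1% formaldehyde, proximity ligation (BsaI/T4 ligase, 1 h, 37 °C) and PCR amplification of pools that had been incubated for 30 min at room temperature with 200 nmole of a random double-stranded 16-mer DNA library in Tris/NaCl/DTT/glycerol buffer. Each pool held DNA-barcoded human transcription factors, expressed in yeast as GST fusions and captured on glutathione beads, plus a tag-only sample. Binding signal is a hexamer's read frequency for a factor divided by its frequency in the tag-only sample.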

ETV5 = ETV5 (Homo sapiens, UniProt P41161 1-510); conditions: protein: recombinant; tags: N-terminal GST; dsDNA, one strand shown
Summary of the method: as §1

HSF1 = HSF1 (Homo sapiens, UniProt Q00613 1-529); conditions: protein: recombinant; tags: N-terminal GST; chain copies: 3; dsDNA, one strand shown
Summary of the method: as §1

SPIC = biological target: T2, SPIC (Homo sapiens, UniProt Q8N5J4 1-248); conditions: protein: recombinant; tags: N-terminal GST; dsDNA, one strand shown
T2 sequence: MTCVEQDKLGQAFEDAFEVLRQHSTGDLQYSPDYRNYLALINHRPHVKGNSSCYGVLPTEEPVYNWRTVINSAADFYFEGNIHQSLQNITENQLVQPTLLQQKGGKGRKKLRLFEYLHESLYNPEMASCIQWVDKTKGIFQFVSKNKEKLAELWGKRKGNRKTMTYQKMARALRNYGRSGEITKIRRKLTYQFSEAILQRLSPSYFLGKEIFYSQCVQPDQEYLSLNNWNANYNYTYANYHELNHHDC
Summary of the method: as §1

ELF4 = ELF4 (Homo sapiens, UniProt Q99607 1-663); conditions: protein: recombinant; tags: N-terminal GST; dsDNA, one strand shown
Summary of the method: as §1

ELK4 = biological target: T3, ELK4 (Homo sapiens, UniProt P28324-2 1-405); conditions: protein: recombinant; tags: N-terminal GST; dsDNA, one strand shown
T3 sequence: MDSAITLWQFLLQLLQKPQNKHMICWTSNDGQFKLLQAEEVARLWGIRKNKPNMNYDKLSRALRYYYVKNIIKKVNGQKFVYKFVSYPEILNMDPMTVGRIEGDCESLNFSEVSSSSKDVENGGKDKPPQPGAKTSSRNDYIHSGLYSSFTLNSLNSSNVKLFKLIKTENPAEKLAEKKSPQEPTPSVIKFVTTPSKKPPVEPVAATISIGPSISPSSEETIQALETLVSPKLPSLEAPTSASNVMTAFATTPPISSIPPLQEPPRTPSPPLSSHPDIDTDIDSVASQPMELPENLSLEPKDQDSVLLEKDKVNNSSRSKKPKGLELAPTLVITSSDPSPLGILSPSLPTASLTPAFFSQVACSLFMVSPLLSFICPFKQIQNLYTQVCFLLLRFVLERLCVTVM
Summary of the method: as §1

ETV2 = biological target: T4, ETV2 (Homo sapiens, UniProt O00321 1-342); conditions: protein: recombinant; tags: N-terminal GST; dsDNA, one strand shown
T4 sequence: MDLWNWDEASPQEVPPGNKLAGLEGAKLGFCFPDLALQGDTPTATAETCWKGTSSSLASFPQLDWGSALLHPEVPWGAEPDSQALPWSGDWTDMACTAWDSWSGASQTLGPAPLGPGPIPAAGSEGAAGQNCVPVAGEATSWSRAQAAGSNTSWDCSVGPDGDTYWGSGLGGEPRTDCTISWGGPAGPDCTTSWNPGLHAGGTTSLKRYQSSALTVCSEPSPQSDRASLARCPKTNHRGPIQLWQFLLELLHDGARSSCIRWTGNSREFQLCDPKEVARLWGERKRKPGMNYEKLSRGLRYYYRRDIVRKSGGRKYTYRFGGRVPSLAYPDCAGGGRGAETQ
Summary of the method: as §1

ELF3 = biological target: T5, ELF3 (Homo sapiens, UniProt P78545 1-371); conditions: protein: recombinant; tags: N-terminal GST; dsDNA, one strand shown
T5 sequence: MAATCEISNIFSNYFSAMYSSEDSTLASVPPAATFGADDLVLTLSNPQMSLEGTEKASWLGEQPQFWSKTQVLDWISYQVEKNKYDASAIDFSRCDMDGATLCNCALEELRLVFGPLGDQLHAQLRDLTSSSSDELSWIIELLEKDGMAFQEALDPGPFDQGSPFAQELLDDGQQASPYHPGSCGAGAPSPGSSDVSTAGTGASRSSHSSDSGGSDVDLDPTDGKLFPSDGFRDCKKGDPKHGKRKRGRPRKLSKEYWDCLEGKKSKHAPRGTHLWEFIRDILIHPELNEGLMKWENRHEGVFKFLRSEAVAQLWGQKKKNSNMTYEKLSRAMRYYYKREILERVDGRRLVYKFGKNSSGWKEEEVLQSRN
Summary of the method: as §1

CRX = CRX (Homo sapiens, UniProt O43186 1-299); conditions: protein: recombinant; tags: N-terminal GST; dsDNA, one strand shown
Summary of the method: as §1

ETV1 = ETV1 (Homo sapiens, UniProt P50549 1-477); conditions: protein: recombinant; tags: N-terminal GST; dsDNA, one strand shown
Summary of the method: as §1

Sequence of CRX (O43186 whole entry): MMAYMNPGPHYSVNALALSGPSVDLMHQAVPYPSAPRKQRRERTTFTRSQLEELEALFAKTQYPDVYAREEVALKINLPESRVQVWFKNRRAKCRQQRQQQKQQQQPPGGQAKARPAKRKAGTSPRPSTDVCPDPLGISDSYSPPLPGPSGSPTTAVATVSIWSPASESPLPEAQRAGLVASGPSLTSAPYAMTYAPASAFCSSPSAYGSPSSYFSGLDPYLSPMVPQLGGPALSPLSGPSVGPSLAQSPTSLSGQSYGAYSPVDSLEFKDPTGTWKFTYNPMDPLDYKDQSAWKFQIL
Sequence of HSF1 (Q00613 whole entry): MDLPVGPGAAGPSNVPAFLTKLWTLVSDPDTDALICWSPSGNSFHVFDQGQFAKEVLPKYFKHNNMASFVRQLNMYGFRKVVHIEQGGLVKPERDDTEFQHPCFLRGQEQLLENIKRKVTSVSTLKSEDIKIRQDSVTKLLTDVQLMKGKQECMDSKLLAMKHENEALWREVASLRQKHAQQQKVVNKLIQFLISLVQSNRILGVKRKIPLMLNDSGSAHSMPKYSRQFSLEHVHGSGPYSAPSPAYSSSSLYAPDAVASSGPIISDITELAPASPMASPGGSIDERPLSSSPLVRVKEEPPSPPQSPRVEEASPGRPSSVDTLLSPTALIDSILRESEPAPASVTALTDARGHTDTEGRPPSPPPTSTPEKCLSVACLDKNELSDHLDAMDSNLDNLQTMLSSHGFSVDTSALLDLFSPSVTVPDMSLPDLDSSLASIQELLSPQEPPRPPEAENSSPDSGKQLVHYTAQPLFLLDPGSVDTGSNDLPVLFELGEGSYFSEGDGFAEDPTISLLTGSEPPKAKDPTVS
Sequence of ETV1 (P50549 whole entry): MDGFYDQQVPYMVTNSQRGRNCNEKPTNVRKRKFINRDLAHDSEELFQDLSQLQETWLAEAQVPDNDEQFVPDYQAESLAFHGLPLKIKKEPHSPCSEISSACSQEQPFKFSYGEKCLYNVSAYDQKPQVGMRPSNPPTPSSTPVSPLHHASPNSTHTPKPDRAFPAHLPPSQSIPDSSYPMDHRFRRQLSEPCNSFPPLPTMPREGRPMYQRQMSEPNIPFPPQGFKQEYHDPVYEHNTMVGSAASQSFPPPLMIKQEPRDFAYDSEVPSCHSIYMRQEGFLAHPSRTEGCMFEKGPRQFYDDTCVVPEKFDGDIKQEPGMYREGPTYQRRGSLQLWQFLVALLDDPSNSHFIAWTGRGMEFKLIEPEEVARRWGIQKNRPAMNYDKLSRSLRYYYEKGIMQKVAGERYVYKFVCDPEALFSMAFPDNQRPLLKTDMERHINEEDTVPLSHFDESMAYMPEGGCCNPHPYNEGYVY
Sequence of ETV5 (P41161 whole entry): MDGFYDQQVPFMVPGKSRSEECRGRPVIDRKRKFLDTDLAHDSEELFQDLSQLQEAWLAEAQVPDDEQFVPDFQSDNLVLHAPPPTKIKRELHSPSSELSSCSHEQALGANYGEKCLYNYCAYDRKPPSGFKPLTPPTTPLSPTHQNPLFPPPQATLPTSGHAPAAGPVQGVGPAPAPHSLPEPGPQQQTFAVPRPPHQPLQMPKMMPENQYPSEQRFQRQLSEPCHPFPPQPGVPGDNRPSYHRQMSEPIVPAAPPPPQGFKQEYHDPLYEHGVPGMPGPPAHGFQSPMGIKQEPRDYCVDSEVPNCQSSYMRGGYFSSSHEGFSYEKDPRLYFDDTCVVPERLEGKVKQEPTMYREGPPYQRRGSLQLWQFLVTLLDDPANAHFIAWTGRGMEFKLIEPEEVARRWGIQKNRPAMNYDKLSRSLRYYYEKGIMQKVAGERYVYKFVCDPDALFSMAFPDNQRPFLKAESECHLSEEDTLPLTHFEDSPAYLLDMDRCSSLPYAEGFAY
Sequence of ELF4 (Q99607 whole entry): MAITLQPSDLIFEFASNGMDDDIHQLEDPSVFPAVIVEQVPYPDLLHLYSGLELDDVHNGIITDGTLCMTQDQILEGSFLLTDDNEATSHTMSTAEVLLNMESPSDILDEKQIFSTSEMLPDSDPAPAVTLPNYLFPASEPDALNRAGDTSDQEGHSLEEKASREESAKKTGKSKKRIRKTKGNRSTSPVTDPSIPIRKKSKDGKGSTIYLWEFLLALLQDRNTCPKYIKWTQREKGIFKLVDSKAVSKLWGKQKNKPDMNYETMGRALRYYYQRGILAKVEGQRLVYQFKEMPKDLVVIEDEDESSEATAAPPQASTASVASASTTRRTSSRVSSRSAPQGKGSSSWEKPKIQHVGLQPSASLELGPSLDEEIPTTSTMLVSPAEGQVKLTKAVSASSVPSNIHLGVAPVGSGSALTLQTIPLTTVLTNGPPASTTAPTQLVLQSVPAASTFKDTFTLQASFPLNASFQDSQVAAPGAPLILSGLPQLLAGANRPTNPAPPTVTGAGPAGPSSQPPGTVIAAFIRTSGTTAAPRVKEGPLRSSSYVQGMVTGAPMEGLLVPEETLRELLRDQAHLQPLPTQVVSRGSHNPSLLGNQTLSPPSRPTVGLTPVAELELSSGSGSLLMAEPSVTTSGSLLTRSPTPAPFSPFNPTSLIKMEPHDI

Sequence: TACCTT
- binding signal (FEV): 1.34 fold enrichment (6-mer frequency, TF over GST control)
- binding signal (ETV5): 1.4 fold enrichment (6-mer frequency, TF over GST control)
- binding signal (HSF1): 1.3 fold enrichment (6-mer frequency, TF over GST control)
- binding signal (SPIC): 1.3 fold enrichment (6-mer frequency, TF over GST control)
- binding signal (ELF4): 1.38 fold enrichment (6-mer frequency, TF over GST control)
- binding signal (ELK4): 1.46 fold enrichment (6-mer frequency, TF over GST control)
- binding signal (ETV2): 1.6 fold enrichment (6-mer frequency, TF over GST control)
- binding signal (ELF3): 1.31 fold enrichment (6-mer frequency, TF over GST control)
- binding signal (CRX): 1.55 fold enrichment (6-mer frequency, TF over GST control)
- binding signal (ETV1): 1.5 fold enrichment (6-mer frequency, TF over GST control)
